# Data from ChEMBL document CHEMBL1961873, “Compounds: GSK PKIS; Assays: Nanosyn kinase panel” (2012).
# Assays:
# [1] = biological target: Serine/threonine-protein kinase MARK2 (Homo sapiens) (UniProt Q7KZI7); settings: at 1 µM
# [2] = biological target: PAS domain-containing serine/threonine-protein kinase (Homo sapiens) (UniProt Q96RG2); settings: at 0.1 µM
# [3] = biological target: PAS domain-containing serine/threonine-protein kinase (Homo sapiens) (UniProt Q96RG2); settings: at 1 µM
# [4] = biological target: Phosphorylase b kinase gamma catalytic chain, skeletal muscle/heart isoform (Homo sapiens) (UniProt Q16816); settings: at 0.1 µM
# Chain of Phosphorylase b kinase gamma catalytic chain, skeletal muscle/heart isoform (Homo sapiens) (Q16816 whole entry, looked up, canonical isoform): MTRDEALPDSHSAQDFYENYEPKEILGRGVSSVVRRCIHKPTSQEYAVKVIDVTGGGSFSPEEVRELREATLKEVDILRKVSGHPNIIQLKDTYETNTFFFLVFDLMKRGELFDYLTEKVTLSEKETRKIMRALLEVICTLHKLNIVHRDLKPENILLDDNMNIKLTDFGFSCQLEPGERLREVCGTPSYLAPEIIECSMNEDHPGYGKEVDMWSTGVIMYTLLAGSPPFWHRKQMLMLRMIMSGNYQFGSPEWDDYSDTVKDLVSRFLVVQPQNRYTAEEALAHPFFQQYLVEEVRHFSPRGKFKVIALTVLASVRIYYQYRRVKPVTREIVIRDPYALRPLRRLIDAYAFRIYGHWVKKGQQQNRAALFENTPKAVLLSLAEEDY
# [5] = biological target: Phosphorylase b kinase gamma catalytic chain, skeletal muscle/heart isoform (Homo sapiens) (UniProt Q16816); settings: at 1 µM
# [6] = biological target: T1, Phosphorylase b kinase gamma catalytic chain, liver/testis isoform (Homo sapiens) (UniProt P15735); settings: at 0.1 µM
# T1 sequence (whole entry): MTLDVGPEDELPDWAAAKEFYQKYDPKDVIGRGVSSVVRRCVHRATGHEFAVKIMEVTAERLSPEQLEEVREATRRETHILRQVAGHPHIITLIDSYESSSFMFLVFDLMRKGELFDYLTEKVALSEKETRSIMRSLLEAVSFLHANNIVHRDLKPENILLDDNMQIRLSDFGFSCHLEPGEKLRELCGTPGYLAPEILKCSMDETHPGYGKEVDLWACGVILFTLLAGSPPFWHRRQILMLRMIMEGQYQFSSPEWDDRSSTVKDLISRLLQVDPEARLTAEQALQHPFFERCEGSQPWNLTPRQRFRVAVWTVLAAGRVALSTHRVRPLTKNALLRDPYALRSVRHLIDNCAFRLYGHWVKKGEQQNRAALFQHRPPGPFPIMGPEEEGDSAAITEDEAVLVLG
# [7] = biological target: T1, Phosphorylase b kinase gamma catalytic chain, liver/testis isoform (Homo sapiens); settings: at 1 µM
# [8] = biological target: Serine/threonine-protein kinase pim-1 (Homo sapiens) (UniProt P11309); settings: at 0.1 µM
# [9] = biological target: Serine/threonine-protein kinase pim-1 (Homo sapiens) (UniProt P11309); settings: at 1 µM
# [10] = biological target: Serine/threonine-protein kinase pim-2 (Homo sapiens) (UniProt Q9P1W9); settings: at 0.1 µM
# Chain of Serine/threonine-protein kinase pim-2 (Homo sapiens) (Q9P1W9 whole entry, looked up): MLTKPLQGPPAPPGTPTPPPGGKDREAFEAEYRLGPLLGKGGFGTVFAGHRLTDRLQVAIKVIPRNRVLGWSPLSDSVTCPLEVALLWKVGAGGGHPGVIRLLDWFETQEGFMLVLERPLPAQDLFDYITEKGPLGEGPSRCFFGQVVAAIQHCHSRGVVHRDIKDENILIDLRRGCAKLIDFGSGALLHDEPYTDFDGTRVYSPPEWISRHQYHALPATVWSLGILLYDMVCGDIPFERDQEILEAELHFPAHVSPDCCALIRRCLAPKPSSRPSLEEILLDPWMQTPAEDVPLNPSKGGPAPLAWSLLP
# [11] = biological target: Serine/threonine-protein kinase pim-2 (Homo sapiens) (UniProt Q9P1W9); settings: at 1 µM
# [12] = biological target: Serine/threonine-protein kinase pim-3 (Homo sapiens) (UniProt Q86V86); settings: at 0.1 µM
# [13] = biological target: Serine/threonine-protein kinase pim-3 (Homo sapiens) (UniProt Q86V86); settings: at 1 µM
# [14] = biological target: T2, MAP kinase-activated protein kinase 5 (Homo sapiens) (UniProt Q8IW41); settings: at 0.1 µM
# T2 sequence (whole entry): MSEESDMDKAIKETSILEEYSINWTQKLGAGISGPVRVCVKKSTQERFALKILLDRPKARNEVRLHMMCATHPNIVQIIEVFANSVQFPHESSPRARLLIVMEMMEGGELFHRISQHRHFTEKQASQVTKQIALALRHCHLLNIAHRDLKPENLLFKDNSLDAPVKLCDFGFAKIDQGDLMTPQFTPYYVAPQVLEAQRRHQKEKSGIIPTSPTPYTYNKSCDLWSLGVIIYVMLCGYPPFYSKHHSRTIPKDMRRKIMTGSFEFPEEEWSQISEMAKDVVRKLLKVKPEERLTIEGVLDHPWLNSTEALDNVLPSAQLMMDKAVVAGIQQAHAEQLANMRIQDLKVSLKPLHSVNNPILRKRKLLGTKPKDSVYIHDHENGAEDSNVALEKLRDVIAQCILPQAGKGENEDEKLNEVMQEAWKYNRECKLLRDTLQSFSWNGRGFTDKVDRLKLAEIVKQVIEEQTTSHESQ
# [15] = biological target: T2, MAP kinase-activated protein kinase 5 (Homo sapiens); settings: at 1 µM
# [16] = biological target: Serine/threonine-protein kinase SIK1 (Homo sapiens) (UniProt P57059); settings: at 0.1 µM
# Chain of Serine/threonine-protein kinase SIK1 (Homo sapiens) (P57059 whole entry): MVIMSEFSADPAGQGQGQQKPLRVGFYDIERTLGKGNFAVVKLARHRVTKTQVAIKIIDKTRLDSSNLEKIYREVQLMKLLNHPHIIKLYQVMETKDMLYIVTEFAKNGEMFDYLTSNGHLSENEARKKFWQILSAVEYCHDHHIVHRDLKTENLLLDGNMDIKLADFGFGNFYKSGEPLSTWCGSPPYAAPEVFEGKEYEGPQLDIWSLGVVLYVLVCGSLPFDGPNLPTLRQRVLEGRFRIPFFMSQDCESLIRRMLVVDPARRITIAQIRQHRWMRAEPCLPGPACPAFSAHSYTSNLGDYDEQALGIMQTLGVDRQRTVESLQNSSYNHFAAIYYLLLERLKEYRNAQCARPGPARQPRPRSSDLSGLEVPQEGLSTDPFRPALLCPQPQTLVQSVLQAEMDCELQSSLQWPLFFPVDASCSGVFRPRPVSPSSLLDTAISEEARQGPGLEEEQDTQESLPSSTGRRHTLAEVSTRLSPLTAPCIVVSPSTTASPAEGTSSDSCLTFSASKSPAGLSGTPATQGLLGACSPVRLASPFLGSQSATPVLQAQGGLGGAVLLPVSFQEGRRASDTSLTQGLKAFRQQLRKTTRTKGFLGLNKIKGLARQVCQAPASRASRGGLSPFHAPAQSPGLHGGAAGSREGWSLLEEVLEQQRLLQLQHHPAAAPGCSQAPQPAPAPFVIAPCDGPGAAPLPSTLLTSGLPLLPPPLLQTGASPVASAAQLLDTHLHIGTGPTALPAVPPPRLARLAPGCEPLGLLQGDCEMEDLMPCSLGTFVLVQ
# [17] = biological target: Serine/threonine-protein kinase SIK1 (Homo sapiens) (UniProt P57059); settings: at 1 µM
# [18] = biological target: Serine/threonine-protein kinase SIK2 (Homo sapiens) (UniProt Q9H0K1); settings: at 0.1 µM
# Chain of Serine/threonine-protein kinase SIK2 (Homo sapiens) (Q9H0K1 whole entry, looked up): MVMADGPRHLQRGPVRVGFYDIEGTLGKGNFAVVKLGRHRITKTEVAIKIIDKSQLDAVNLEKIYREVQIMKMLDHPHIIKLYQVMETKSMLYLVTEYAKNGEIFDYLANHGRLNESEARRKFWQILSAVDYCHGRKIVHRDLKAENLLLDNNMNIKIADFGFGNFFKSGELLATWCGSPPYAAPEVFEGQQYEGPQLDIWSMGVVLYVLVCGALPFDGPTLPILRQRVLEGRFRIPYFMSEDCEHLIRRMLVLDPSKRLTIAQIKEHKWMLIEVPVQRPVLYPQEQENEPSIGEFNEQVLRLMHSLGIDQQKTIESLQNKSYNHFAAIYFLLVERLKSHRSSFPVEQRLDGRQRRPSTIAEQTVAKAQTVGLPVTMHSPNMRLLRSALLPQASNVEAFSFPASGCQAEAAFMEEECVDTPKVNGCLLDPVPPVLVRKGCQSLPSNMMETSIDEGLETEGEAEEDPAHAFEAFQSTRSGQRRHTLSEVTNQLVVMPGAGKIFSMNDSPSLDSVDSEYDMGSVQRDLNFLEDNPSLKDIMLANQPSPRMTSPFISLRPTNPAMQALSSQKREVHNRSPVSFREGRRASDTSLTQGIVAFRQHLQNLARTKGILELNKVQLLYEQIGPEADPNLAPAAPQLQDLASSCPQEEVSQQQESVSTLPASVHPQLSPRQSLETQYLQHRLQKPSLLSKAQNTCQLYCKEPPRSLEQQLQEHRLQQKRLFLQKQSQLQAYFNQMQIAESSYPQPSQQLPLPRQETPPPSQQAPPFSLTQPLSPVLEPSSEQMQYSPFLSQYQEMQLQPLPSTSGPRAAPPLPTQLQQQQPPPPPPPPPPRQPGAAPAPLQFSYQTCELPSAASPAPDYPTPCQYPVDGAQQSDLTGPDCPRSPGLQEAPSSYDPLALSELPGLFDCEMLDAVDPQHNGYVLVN
# [19] = biological target: Serine/threonine-protein kinase SIK2 (Homo sapiens) (UniProt Q9H0K1); settings: at 1 µM
# [20] = biological target: T3, Serine/threonine-protein kinase TBK1 (Homo sapiens) (UniProt Q9UHD2); settings: at 0.1 µM;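 further: values are the mean TBK1 inhibition, taken from the GSK PKIS screening data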
# T3 sequence (whole entry): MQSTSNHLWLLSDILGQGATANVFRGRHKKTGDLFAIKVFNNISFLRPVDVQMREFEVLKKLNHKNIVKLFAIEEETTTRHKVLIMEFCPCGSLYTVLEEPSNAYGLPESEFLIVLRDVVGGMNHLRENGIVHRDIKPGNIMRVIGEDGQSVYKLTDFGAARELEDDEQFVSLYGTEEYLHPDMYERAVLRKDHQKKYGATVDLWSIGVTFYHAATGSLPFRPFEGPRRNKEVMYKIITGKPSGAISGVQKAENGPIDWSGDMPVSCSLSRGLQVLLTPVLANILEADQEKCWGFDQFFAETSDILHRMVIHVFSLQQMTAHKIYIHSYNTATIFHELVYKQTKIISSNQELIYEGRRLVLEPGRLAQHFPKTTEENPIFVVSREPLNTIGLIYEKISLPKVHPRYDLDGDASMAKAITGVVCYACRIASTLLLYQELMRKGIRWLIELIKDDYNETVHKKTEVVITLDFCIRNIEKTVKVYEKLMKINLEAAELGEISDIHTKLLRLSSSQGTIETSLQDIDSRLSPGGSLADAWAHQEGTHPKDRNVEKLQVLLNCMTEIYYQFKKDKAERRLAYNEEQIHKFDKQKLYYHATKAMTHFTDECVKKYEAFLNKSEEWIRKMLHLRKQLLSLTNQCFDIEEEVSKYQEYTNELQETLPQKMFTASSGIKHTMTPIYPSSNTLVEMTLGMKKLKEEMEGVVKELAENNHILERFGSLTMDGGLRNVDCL
# Chain of Serine/threonine-protein kinase MARK2 (Homo sapiens) (Q7KZI7 whole entry, the tested form may be a part): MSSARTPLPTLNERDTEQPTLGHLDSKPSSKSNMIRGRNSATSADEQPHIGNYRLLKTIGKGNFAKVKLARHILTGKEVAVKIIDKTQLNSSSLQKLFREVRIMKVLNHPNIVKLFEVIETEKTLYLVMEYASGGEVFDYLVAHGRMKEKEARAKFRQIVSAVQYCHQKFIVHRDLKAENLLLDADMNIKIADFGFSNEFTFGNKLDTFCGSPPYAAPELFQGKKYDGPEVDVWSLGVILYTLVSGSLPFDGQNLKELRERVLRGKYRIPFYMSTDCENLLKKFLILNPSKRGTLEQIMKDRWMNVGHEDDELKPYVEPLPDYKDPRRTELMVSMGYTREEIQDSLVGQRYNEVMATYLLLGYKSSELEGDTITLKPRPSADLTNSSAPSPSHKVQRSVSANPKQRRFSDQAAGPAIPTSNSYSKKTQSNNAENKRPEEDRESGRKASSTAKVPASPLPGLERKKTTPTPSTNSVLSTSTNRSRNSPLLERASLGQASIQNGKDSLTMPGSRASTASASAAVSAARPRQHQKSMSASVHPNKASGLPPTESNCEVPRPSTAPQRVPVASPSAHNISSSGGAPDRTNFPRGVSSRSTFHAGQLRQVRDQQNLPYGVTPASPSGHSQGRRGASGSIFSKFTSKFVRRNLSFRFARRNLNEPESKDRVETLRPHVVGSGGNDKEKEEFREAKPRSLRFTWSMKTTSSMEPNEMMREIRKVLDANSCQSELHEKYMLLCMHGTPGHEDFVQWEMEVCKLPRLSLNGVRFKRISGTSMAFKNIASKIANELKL
# Chain of PAS domain-containing serine/threonine-protein kinase (Homo sapiens) (Q96RG2 whole entry, the tested form may be a part, canonical isoform): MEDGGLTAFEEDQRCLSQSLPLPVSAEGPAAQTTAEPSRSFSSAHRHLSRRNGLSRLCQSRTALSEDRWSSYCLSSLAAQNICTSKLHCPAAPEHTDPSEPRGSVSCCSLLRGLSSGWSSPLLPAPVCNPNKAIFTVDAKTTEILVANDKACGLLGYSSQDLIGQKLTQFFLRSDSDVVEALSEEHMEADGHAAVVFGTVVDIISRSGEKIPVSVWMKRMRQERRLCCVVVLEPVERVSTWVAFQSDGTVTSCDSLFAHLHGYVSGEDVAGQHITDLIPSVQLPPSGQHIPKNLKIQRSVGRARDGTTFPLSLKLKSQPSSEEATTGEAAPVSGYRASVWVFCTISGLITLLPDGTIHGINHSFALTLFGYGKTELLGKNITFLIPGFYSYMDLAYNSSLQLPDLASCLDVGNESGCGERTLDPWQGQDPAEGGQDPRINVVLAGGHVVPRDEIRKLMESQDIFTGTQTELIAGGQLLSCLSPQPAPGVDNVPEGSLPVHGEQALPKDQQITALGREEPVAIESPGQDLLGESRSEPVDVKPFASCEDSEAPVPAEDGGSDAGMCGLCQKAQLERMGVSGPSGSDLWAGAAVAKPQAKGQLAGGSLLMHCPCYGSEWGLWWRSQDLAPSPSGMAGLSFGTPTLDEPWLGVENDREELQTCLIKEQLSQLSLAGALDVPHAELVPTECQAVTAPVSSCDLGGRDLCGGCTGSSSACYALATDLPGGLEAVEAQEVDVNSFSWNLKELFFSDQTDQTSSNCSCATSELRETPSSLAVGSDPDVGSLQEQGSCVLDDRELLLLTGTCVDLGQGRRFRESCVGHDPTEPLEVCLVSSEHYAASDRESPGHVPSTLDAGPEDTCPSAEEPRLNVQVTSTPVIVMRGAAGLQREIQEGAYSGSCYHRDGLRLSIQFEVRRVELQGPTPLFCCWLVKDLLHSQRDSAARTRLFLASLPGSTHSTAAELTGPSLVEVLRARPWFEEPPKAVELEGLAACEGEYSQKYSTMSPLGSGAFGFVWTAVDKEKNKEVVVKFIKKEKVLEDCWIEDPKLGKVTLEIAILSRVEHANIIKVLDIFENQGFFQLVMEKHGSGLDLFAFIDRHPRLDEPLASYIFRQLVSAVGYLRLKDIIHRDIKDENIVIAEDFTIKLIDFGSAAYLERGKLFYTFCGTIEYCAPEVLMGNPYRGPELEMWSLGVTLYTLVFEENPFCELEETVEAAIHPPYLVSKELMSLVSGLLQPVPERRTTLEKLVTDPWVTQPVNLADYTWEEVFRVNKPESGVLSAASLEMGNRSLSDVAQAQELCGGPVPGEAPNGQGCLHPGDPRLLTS
structure (smiles),measurement,setting,value
CCC(=O)Nc1ccc(C)c(-c2ccc(C(=O)NCC3CC3)cc2)c1,inhibition,[1],1.92%
same,inhibition,[2],-0.16%
same,inhibition,[3],-0.9%
same,inhibition,[4],1.26%
same,inhibition,[5],4.36%
same,inhibition,[6],2.68%
same,inhibition,[7],2.43%
same,inhibition,[8],1.37%
same,inhibition,[9],1.55%
same,inhibition,[10],-2.01%
same,inhibition,[11],0.38%
same,inhibition,[12],0.17%
same,inhibition,[13],0.73%
same,inhibition,[14],0.96%
same,inhibition,[15],0.76%
same,inhibition,[16],4.61%
same,inhibition,[17],5.28%
same,inhibition,[18],4.06%
same,inhibition,[19],6.63%
same,inhibition,[20],2.36%
CN1CCN(CCCNc2nc3ccc(Oc4ccc(NC(=O)Nc5cc(C(F)(F)F)ccc5F)cc4)cc3[nH]2)CC1,inhibition,[1],2.75%
same,inhibition,[2],1.07%
same,inhibition,[3],-1.18%
same,inhibition,[4],-0.01%
same,inhibition,[5],0.68%
same,inhibition,[6],2.23%
same,inhibition,[7],-0.8%
same,inhibition,[8],0.7%
same,inhibition,[9],0.87%
same,inhibition,[10],-1.87%
same,inhibition,[11],-1.74%
same,inhibition,[12],1.11%
same,inhibition,[13],-0.28%
same,inhibition,[14],-0.1%
same,inhibition,[15],-1.41%
same,inhibition,[16],0.75%
same,inhibition,[17],3.99%
same,inhibition,[18],-2.3%
same,inhibition,[19],0.76%
same,inhibition,[20],1.88%
Clc1ccc(CNc2nccc(-c3cnn4ncccc34)n2)cc1,inhibition,[1],2.93%
same,inhibition,[2],0.92%
same,inhibition,[3],1.97%
same,inhibition,[4],-0.23%
same,inhibition,[5],5.35%
same,inhibition,[6],2.58%
same,inhibition,[7],2.28%
same,inhibition,[8],1.63%
same,inhibition,[9],3.93%
same,inhibition,[10],-0.52%
same,inhibition,[11],2.14%
same,inhibition,[12],1.78%
same,inhibition,[13],6.13%
same,inhibition,[14],0.35%
same,inhibition,[15],0.03%
same,inhibition,[16],0.93%
same,inhibition,[17],1.65%
same,inhibition,[18],4.14%
same,inhibition,[19],0.45%
same,inhibition,[20],0.1%
Cc1ccc(NC(=O)c2ccoc2)cc1-c1ccc(C(=O)NCC2CC2)cc1,inhibition,[1],-0.97%
same,inhibition,[2],1.03%
same,inhibition,[3],0.47%
same,inhibition,[4],3.88%
same,inhibition,[5],1.73%
same,inhibition,[6],3.37%
same,inhibition,[7],3.24%
same,inhibition,[8],0.53%
same,inhibition,[9],0.47%
same,inhibition,[10],-0.3%
same,inhibition,[11],0.6%
same,inhibition,[12],0.71%
same,inhibition,[13],-0.9%
same,inhibition,[14],0.96%
same,inhibition,[15],0.83%
same,inhibition,[16],2.51%
same,inhibition,[17],0.11%
same,inhibition,[18],5.39%
same,inhibition,[19],5.33%
same,inhibition,[20],0.28%
NC(=O)Cc1ccccc1Oc1nccc(-c2c(-c3ccc(F)cc3)ncn2C2CCNCC2)n1,inhibition,[1],2.22%
same,inhibition,[2],0.15%
same,inhibition,[3],-0.7%
same,inhibition,[4],4.43%
same,inhibition,[5],6.28%
same,inhibition,[6],2.61%
same,inhibition,[7],0.83%
same,inhibition,[8],0.4%
same,inhibition,[9],0.97%
same,inhibition,[10],0.18%
same,inhibition,[11],0.59%
same,inhibition,[12],-1.38%
same,inhibition,[13],0.63%
same,inhibition,[14],0.43%
same,inhibition,[15],-0.72%
same,inhibition,[16],3.93%
same,inhibition,[17],4.7%
same,inhibition,[18],3.81%
same,inhibition,[19],-3.54%
same,inhibition,[20],5.2%
O=C(Nc1ccc(Oc2ccc3[nH]c(NC(=O)c4ccccc4)nc3c2)cc1)Nc1cc(C(F)(F)F)ccc1F,inhibition,[1],1.49%
same,inhibition,[2],0.68%
same,inhibition,[3],0.73%
same,inhibition,[4],1.45%
same,inhibition,[5],7.47%
same,inhibition,[6],3.99%
same,inhibition,[7],4.6%
same,inhibition,[8],0.97%
same,inhibition,[9],0.07%
same,inhibition,[10],-0.34%
same,inhibition,[11],-0.13%
same,inhibition,[12],0.85%
same,inhibition,[13],-0.27%
same,inhibition,[14],0.86%
same,inhibition,[15],0.98%
same,inhibition,[16],5.14%
same,inhibition,[17],9.55%
same,inhibition,[18],6.29%
same,inhibition,[19],6.45%
same,inhibition,[20],0.91%
